About 2,000 (36%) of roughly 5,500 compounds were called active. Not shown: some 18% with an inconclusive outcome. Cut-off read from the data, not from the text of the source: active = normalized growth mostly below about 0.91 (no sharp cut-off); inconclusive = no clear call, values can overlap the other calls; inactive = mostly above about 0.92. This is one part of the list.
Assay: chemical genetic growth profiling, strain panel (AID 1159580);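 note: tested at 20 µM; growth read once vehicle control cultures reached saturation at 30 °C; 1 = growth at the plate median or of vehicle wells; lower values mean less growth of the strain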
Details: growth OD

Measured: normalized growth

CN(C(=O)CN(CCO)CC(=O)N(C)C(C)(C)Cc1ccccc1)C(C)(C)Cc1ccccc1
inactive: S. cerevisiae deletion strains, locus YJR066W, strain TOR1, active compounds read low 0.977 | S. cerevisiae deletion strains, locus YJR075W, strain HOC1, active compounds read low 0.979 | S. cerevisiae deletion strains, locus YKL009W, strain mrt4, active compounds read low 0.965 | S. cerevisiae deletion strains, locus YKL068W, active compounds read low 0.979 | S. cerevisiae deletion strains, locus YKL085W, strain MDH1 (second series), active compounds read low 0.971 | S. cerevisiae deletion strains, locus YKL085W, strain MDH1, active compounds read low 0.971 | S. cerevisiae deletion strains, locus YKL160W, strain elf1, active compounds read low 1.01 | S. cerevisiae deletion strains, locus YKL190W, strain CNB1, active compounds read low 0.992 | S. cerevisiae deletion strains, locus YKR001C, strain vps1, active compounds read low 0.998 | S. cerevisiae deletion strains, locus YKR026C, strain gcn3, active compounds read low 1.02 | S. cerevisiae deletion strains, locus YKR091W, strain srl3, active compounds read low 0.999 | S. cerevisiae deletion strains, locus YLL001W, strain dnm1, active compounds read low 1.02 | S. cerevisiae deletion strains, locus YLL026W, active compounds read low 1.02 | S. cerevisiae deletion strains, locus YLL041C, strain sdh2, active compounds read low 1.01 | S. cerevisiae deletion strains, locus YLR027C, strain aat2, active compounds read low 1.02 | S. cerevisiae deletion strains, locus YLR039C, strain RIC1, active compounds read low 1.03 | S. cerevisiae deletion strains, locus YLR058C, strain SHM2, active compounds read low 0.997 | S. cerevisiae deletion strains, locus YLR102C, strain apc9, active compounds read low 0.986 | S. cerevisiae deletion strains, locus YLR113W, strain HOG1, active compounds read low 0.987 | S. cerevisiae deletion strains, locus YLR221C, strain rsa3, active compounds read low 0.993 | S. cerevisiae deletion strains, locus YLR258W, strain gsy2, active compounds read low 1 | S. cerevisiae deletion strains, locus YLR262C, strain YPT6 (second series), active compounds read low 1.03 | S. cerevisiae deletion strains, locus YLR262C, strain YPT6, active compounds read low 1.02 | S. cerevisiae deletion strains, locus YLR268W, strain sec22, active compounds read low 0.962 | S. cerevisiae deletion strains, locus YLR320W, strain mms22, active compounds read low 0.99 | S. cerevisiae deletion strains, locus YLR330W, strain CHS5, active compounds read low 0.984 | S. cerevisiae deletion strains, locus YLR342W, strain FKS1 (second series), active compounds read low 0.985 | S. cerevisiae deletion strains, locus YLR342W, strain FKS1, active compounds read low 1.01 | S. cerevisiae deletion strains, locus YLR357W, strain rsc2, active compounds read low 1.01 | S. cerevisiae deletion strains, locus YLR370C, strain arc18, active compounds read low 1.02 | S. cerevisiae deletion strains, locus YLR371W, strain rom2, active compounds read low 0.978 | S. cerevisiae deletion strains, locus YLR384C, strain iki3, active compounds read low 1.01 | S. cerevisiae deletion strains, locus YLR418C, strain cdc73, active compounds read low 0.989 | S. cerevisiae deletion strains, locus YML016C, strain PPZ1, active compounds read low 0.994 | S. cerevisiae deletion strains, locus YML032C, strain rad52, active compounds read low 0.98 | S. cerevisiae deletion strains, locus YML120C, strain ndi1, active compounds read low 1.02 | S. cerevisiae deletion strains, locus YML124C, strain tub3, active compounds read low 0.989 | S. cerevisiae deletion strains, locus YMR058W, strain fet3, active compounds read low 1.02 | S. cerevisiae deletion strains, locus YMR078C, strain ctf18, active compounds read low 0.974 | S. cerevisiae deletion strains, locus YMR125W, strain sto1, active compounds read low 1.02 | S. cerevisiae deletion strains, locus YMR129W, active compounds read low 1.01 | S. cerevisiae deletion strains, locus YMR205C, strain PFK2, active compounds read low 1 | S. cerevisiae deletion strains, locus YMR223W, strain ubp8, active compounds read low 0.97 | S. cerevisiae deletion strains, locus YMR231W, strain pep5, active compounds read low 1.01 | S. cerevisiae deletion strains, locus YMR263W, strain SAP30, active compounds read low 0.995 | S. cerevisiae deletion strains, locus YMR307W, strain GAS1, active compounds read low 0.835 | S. cerevisiae deletion strains, locus YNL067W, strain RPL9B, active compounds read low 0.994 | S. cerevisiae deletion strains, locus YNL071W, strain lat1, active compounds read low 1.01 | S. cerevisiae deletion strains, locus YNL153C, strain GIM3, active compounds read low 1.03 | S. cerevisiae deletion strains, locus YNL183C, strain NPR1, active compounds read low 0.944 | S. cerevisiae deletion strains, locus YNL209W, strain ssb2, active compounds read low 1.01 | S. cerevisiae deletion strains, locus YNL233W, strain BNI4, active compounds read low 0.987 | S. cerevisiae deletion strains, locus YNL248C, strain rpa49, active compounds read low 1 | S. cerevisiae deletion strains, locus YNL250W, strain rad50, active compounds read low 0.996 | S. cerevisiae deletion strains, locus YNL271C, strain bni1, active compounds read low 0.982 | S. cerevisiae deletion strains, locus YNL298W, strain CLA4, active compounds read low 0.983 | S. cerevisiae deletion strains, locus YNL307C, strain MCK1, active compounds read low 0.99 | S. cerevisiae deletion strains, locus YNL322C, strain KRE1 (second series), active compounds read low 1.01 | S. cerevisiae deletion strains, locus YNR049C, strain mso1, active compounds read low 1.02 | S. cerevisiae deletion strains, locus YNR052C, strain pop2, active compounds read low 0.972 | S. cerevisiae deletion strains, locus YOL006C, strain TOP1, active compounds read low 1.05 | S. cerevisiae deletion strains, locus YOL012C, strain htz1 0.857 | S. cerevisiae deletion strains, locus YOL147C, strain pex11, active compounds read low 0.987 | S. cerevisiae deletion strains, locus YOR001W, strain rrp6, active compounds read low 0.992 | S. cerevisiae deletion strains, locus YOR061W, strain CKA2, active compounds read low 0.992 | S. cerevisiae deletion strains, locus YOR069W, strain VPS5, active compounds read low 0.991 | S. cerevisiae deletion strains, locus YOR070C, strain gyp1, active compounds read low 1.02 | S. cerevisiae deletion strains, locus YOR080W, strain dia2, active compounds read low 1.01 | S. cerevisiae deletion strains, locus YOR083W, strain WHI5, active compounds read low 1 | S. cerevisiae deletion strains, locus YOR106W, strain vam3, active compounds read low 1.02 | S. cerevisiae deletion strains, locus YOR136W, strain idh2, active compounds read low 0.984 | S. cerevisiae deletion strains, locus YOR144C, strain elg1, active compounds read low 0.99 | S. cerevisiae deletion strains, locus YOR184W, strain ser1, active compounds read low 0.976 | S. cerevisiae deletion strains, locus YOR231W, strain MKK1, active compounds read low 0.991 | S. cerevisiae deletion strains, locus YOR265W, strain rbl2, active compounds read low 1.02 | S. cerevisiae deletion strains, locus YOR270C, strain vph1, active compounds read low 1.09 | S. cerevisiae deletion strains, locus YOR290C, strain snf2, active compounds read low 1.01 | S. cerevisiae deletion strains, locus YOR316C, strain cot1, active compounds read low 0.971 | S. cerevisiae deletion strains, locus YPL051W, strain arl3, active compounds read low 0.999 | S. cerevisiae deletion strains, locus YPL078C, strain atp4, active compounds read low 1.01 | S. cerevisiae deletion strains, locus YPL106C, strain sse1, active compounds read low 0.991 | S. cerevisiae deletion strains, locus YPL240C, strain hsp82, active compounds read low 1 | S. cerevisiae deletion strains, locus YPL256C, strain CLN2, active compounds read low 0.98 | S. cerevisiae deletion strains, locus YPR119W, strain clb2, active compounds read low 0.974 | S. cerevisiae deletion strains, locus YPR141C, strain kar3, active compounds read low 0.981 | S. cerevisiae deletion strains, locus YPR163C, strain tif3, active compounds read low 0.969 | S. cerevisiae deletion strains, locus YPR167C, strain met16, active compounds read low 0.969 | S. cerevisiae deletion strains, strain wtn01, active compounds read low 0.985 | S. cerevisiae strains, strain wild type, active compounds read low 0.991

— PubChem BioAssay AID1159580 (chemical genetic matrix, 2015)
